Assay results published in PubChem BioAssay AID1159580 (chemical genetic matrix, 2015).
Screen size: about 5,500 compounds; about 2,000 (36%) were called active. Roughly 18% stayed inconclusive and do not appear here. No stated cut-off is given here; in the data, active means normalized growth mostly below about 0.91 (no sharp cut-off); inconclusive means no clear call, values can overlap the other calls; inactive means mostly above about 0.92. The list shows a part of the results.

Experiment: chemical genetic growth profiling, strain panel (AID 1159580);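 further: tested at 20 µM; growth read once vehicle control cultures reached saturation at 30 °C; 1 = growth at the plate median or of vehicle wells; lower values mean less growth of the strain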
Conditions: growth OD

Measured: normalized growth

Clc1ccc(C(OCCN2CCCCC2)c2ccccc2)cc1 (centres undefined)
inactive: S. cerevisiae deletion strains, locus YJR043C, strain POL32, active compounds read low 1.02 | S. cerevisiae deletion strains, locus YJR075W, strain HOC1, active compounds read low 0.948 | S. cerevisiae deletion strains, locus YKL009W, strain mrt4, active compounds read low 0.996 | S. cerevisiae deletion strains, locus YKL068W, active compounds read low 1 | S. cerevisiae deletion strains, locus YKL085W, strain MDH1 (second series), active compounds read low 0.997 | S. cerevisiae deletion strains, locus YKL085W, strain MDH1, active compounds read low 0.997 | S. cerevisiae deletion strains, locus YKL160W, strain elf1, active compounds read low 1.02 | S. cerevisiae deletion strains, locus YKL190W, strain CNB1, active compounds read low 1.01 | S. cerevisiae deletion strains, locus YKR001C, strain vps1, active compounds read low 0.994 | S. cerevisiae deletion strains, locus YKR026C, strain gcn3, active compounds read low 1.02 | S. cerevisiae deletion strains, locus YKR091W, strain srl3, active compounds read low 1.02 | S. cerevisiae deletion strains, locus YLL001W, strain dnm1, active compounds read low 1.02 | S. cerevisiae deletion strains, locus YLL026W, active compounds read low 1.02 | S. cerevisiae deletion strains, locus YLL041C, strain sdh2, active compounds read low 1.01 | S. cerevisiae deletion strains, locus YLR027C, strain aat2, active compounds read low 1.02 | S. cerevisiae deletion strains, locus YLR039C, strain RIC1, active compounds read low 1.26 | S. cerevisiae deletion strains, locus YLR058C, strain SHM2, active compounds read low 1 | S. cerevisiae deletion strains, locus YLR102C, strain apc9, active compounds read low 0.999 | S. cerevisiae deletion strains, locus YLR221C, strain rsa3, active compounds read low 1.01 | S. cerevisiae deletion strains, locus YLR258W, strain gsy2, active compounds read low 1.02 | S. cerevisiae deletion strains, locus YLR262C, strain YPT6 (second series), active compounds read low 1.07 | S. cerevisiae deletion strains, locus YLR262C, strain YPT6, active compounds read low 1.27 | S. cerevisiae deletion strains, locus YLR268W, strain sec22, active compounds read low 0.96 | S. cerevisiae deletion strains, locus YLR320W, strain mms22, active compounds read low 1.01 | S. cerevisiae deletion strains, locus YLR330W, strain CHS5, active compounds read low 1.01 | S. cerevisiae deletion strains, locus YLR342W, strain FKS1 (second series), active compounds read low 0.907 | S. cerevisiae deletion strains, locus YLR342W, strain FKS1, active compounds read low 1.04 | S. cerevisiae deletion strains, locus YLR357W, strain rsc2, active compounds read low 1.02 | S. cerevisiae deletion strains, locus YLR370C, strain arc18, active compounds read low 1 | S. cerevisiae deletion strains, locus YLR371W, strain rom2, active compounds read low 1.01 | S. cerevisiae deletion strains, locus YLR384C, strain iki3, active compounds read low 1.01 | S. cerevisiae deletion strains, locus YLR418C, strain cdc73, active compounds read low 0.852 | S. cerevisiae deletion strains, locus YML016C, strain PPZ1, active compounds read low 0.999 | S. cerevisiae deletion strains, locus YML032C, strain rad52, active compounds read low 0.979 | S. cerevisiae deletion strains, locus YML120C, strain ndi1, active compounds read low 1.01 | S. cerevisiae deletion strains, locus YML124C, strain tub3, active compounds read low 1.01 | S. cerevisiae deletion strains, locus YMR058W, strain fet3, active compounds read low 1.02 | S. cerevisiae deletion strains, locus YMR078C, strain ctf18, active compounds read low 1 | S. cerevisiae deletion strains, locus YMR125W, strain sto1, active compounds read low 1.03 | S. cerevisiae deletion strains, locus YMR129W, active compounds read low 1.03 | S. cerevisiae deletion strains, locus YMR205C, strain PFK2, active compounds read low 1.01 | S. cerevisiae deletion strains, locus YMR223W, strain ubp8, active compounds read low 0.987 | S. cerevisiae deletion strains, locus YMR231W, strain pep5, active compounds read low 1.02 | S. cerevisiae deletion strains, locus YMR263W, strain SAP30, active compounds read low 0.977 | S. cerevisiae deletion strains, locus YMR307W, strain GAS1, active compounds read low 1.12 | S. cerevisiae deletion strains, locus YNL067W, strain RPL9B, active compounds read low 0.98 | S. cerevisiae deletion strains, locus YNL071W, strain lat1, active compounds read low 1.02 | S. cerevisiae deletion strains, locus YNL128W, strain TEP1, active compounds read low 0.955 | S. cerevisiae deletion strains, locus YNL153C, strain GIM3, active compounds read low 0.971 | S. cerevisiae deletion strains, locus YNL209W, strain ssb2, active compounds read low 1.03 | S. cerevisiae deletion strains, locus YNL233W, strain BNI4, active compounds read low 0.986 | S. cerevisiae deletion strains, locus YNL248C, strain rpa49, active compounds read low 1.03 | S. cerevisiae deletion strains, locus YNL250W, strain rad50, active compounds read low 0.991 | S. cerevisiae deletion strains, locus YNL271C, strain bni1, active compounds read low 0.997 | S. cerevisiae deletion strains, locus YNL298W, strain CLA4, active compounds read low 1 | S. cerevisiae deletion strains, locus YNL307C, strain MCK1, active compounds read low 0.992 | S. cerevisiae deletion strains, locus YNL322C, strain KRE1 (second series), active compounds read low 1.03 | S. cerevisiae deletion strains, locus YNL322C, strain KRE1, active compounds read low 1.01 | S. cerevisiae deletion strains, locus YNR049C, strain mso1, active compounds read low 0.999 | S. cerevisiae deletion strains, locus YNR052C, strain pop2, active compounds read low 0.965 | S. cerevisiae deletion strains, locus YOL006C, strain TOP1, active compounds read low 0.592 | S. cerevisiae deletion strains, locus YOL012C, strain htz1 0.731 | S. cerevisiae deletion strains, locus YOL147C, strain pex11, active compounds read low 0.997 | S. cerevisiae deletion strains, locus YOR001W, strain rrp6, active compounds read low 1.02 | S. cerevisiae deletion strains, locus YOR061W, strain CKA2, active compounds read low 1 | S. cerevisiae deletion strains, locus YOR069W, strain VPS5, active compounds read low 0.997 | S. cerevisiae deletion strains, locus YOR070C, strain gyp1, active compounds read low 1.03 | S. cerevisiae deletion strains, locus YOR080W, strain dia2, active compounds read low 1.02 | S. cerevisiae deletion strains, locus YOR083W, strain WHI5, active compounds read low 1.02 | S. cerevisiae deletion strains, locus YOR106W, strain vam3, active compounds read low 1.01 | S. cerevisiae deletion strains, locus YOR136W, strain idh2, active compounds read low 1 | S. cerevisiae deletion strains, locus YOR144C, strain elg1, active compounds read low 1 | S. cerevisiae deletion strains, locus YOR184W, strain ser1, active compounds read low 1.04 | S. cerevisiae deletion strains, locus YOR265W, strain rbl2, active compounds read low 1.01 | S. cerevisiae deletion strains, locus YOR270C, strain vph1, active compounds read low 0.797 | S. cerevisiae deletion strains, locus YOR290C, strain snf2, active compounds read low 1.01 | S. cerevisiae deletion strains, locus YOR316C, strain cot1, active compounds read low 1 | S. cerevisiae deletion strains, locus YPL051W, strain arl3, active compounds read low 1.01 | S. cerevisiae deletion strains, locus YPL055C, strain LGE1, active compounds read low 0.958 | S. cerevisiae deletion strains, locus YPL078C, strain atp4, active compounds read low 1.02 | S. cerevisiae deletion strains, locus YPL106C, strain sse1, active compounds read low 1.02 | S. cerevisiae deletion strains, locus YPL240C, strain hsp82, active compounds read low 1.01 | S. cerevisiae deletion strains, locus YPL241C, strain CIN2, active compounds read low 1 | S. cerevisiae deletion strains, locus YPR119W, strain clb2, active compounds read low 1 | S. cerevisiae deletion strains, locus YPR141C, strain kar3, active compounds read low 0.993 | S. cerevisiae deletion strains, locus YPR163C, strain tif3, active compounds read low 0.981 | S. cerevisiae deletion strains, locus YPR167C, strain met16, active compounds read low 1 | S. cerevisiae deletion strains, strain wtn01, active compounds read low 0.974 | S. cerevisiae strains, strain wild type, active compounds read low 0.988
